This is an account of results in PubChem BioAssay (Tox21).

The nature of experiment [1]: qHTS assay to identify small molecule agonists of the sonic hedgehog signaling (Shh) pathway (AID 1259368).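 Further: NIH/3T3-derived 3T3Gli1-Luc cells carrying a stable Gli1-driven firefly luciferase reporter; series mostly up to about 92 µM; nearly all actives have a fitted effect of over 15% in size.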 In short, it runs like this: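 Quantitative high-throughput format using a Gli1-driven firefly luciferase reporter line derived from NIH/3T3 cells. After a 24 hr compound treatment at 37 C and 5% CO2, luminescence reported Gli1 response element activity.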
Background: qHTS replaces the single test concentration by a dilution series.

Experiment [2] in a line: qHTS assay to identify small molecule antagonists of the sonic hedgehog signaling (Shh) pathway (AID 1259369). Further: nearly all actives have a fitted effect of over 45% in size. Further: potency means the concentration at half of the fitted maximal effect. In short, it runs like this: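 Stable Gli1-Luc reporter NIH/3T3 clone; quantitative HTS in stimulated mode with conditioned medium. Luminescence measured after 24hr compound treatment at 37 C.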
In experiment [3] the target is Estrogen receptor beta (Homo sapiens) (UniProt Q92731). Kind of experiment: qHTS assay to identify small molecule agonists of the estrogen receptor beta (ER-beta) signaling pathway (AID 1259377; active means well fitted activation curve with a large enough effect in the signal ratio in the repeat runs, not every such curve was filed as active; the % refers to the signal ratio). The procedure, abridged: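 In HEK293T cells bearing a UAS-beta-lactamase reporter under ER-beta control, DMSO-delivered compounds were incubated for 16 hr at 37C. Activity was detected as fluorescence 2 hours after LiveBLAzer B/G FRET substrate addition.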
Sequence of Estrogen receptor beta (Homo sapiens) (Q92731 whole entry, looked up): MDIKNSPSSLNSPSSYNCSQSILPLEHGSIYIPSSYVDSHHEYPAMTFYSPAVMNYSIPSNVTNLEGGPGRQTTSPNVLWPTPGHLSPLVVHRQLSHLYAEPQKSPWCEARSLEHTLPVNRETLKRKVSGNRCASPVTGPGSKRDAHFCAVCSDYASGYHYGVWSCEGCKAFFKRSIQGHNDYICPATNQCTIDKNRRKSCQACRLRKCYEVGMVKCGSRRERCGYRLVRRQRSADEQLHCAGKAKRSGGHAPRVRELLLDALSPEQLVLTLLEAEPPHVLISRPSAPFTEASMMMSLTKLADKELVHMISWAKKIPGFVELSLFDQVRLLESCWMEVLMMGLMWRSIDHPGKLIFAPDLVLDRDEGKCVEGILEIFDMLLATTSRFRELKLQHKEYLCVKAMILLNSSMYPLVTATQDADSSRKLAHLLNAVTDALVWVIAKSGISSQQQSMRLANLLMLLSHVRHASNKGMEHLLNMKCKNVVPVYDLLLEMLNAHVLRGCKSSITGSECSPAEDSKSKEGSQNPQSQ

Experiment [4] has the same target. Kind of experiment: qHTS assay to identify small molecule antagonists of the estrogen receptor beta (ER-beta) signaling pathway (AID 1259378; active means well fitted inhibition curve with a large enough effect in the signal ratio in the repeat runs, not every such curve was filed as active; the % refers to the signal ratio). In short, it runs like this:
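ER-beta-UAS-bla HEK293T cells in 2% charcoal-stripped FBS medium treated with compound plus 1nM final 17-beta-estradiol for 16 hr at 37C. Beta-lactamase reporter read by FRET substrate fluorescence after 2 hours at room temperature.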

Experiment [5] is described as follows: qHTS assay to identify small molecule agonists of the androgen receptor (AR) signaling pathway in the presence of an antagonist - cell viability counter screen (AID 1259379; active means well fitted curve in the direction sought with a large enough effect in the repeat runs; an effect the other way counts as inactive or inconclusive;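 further: MDA-kb2 human breast cancer cells carrying an MMTV luciferase reporter; series mostly up to about 92 µM; nearly all actives have a fitted effect of over 25% in size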). In short, it runs like this:
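Nilutamide-containing (3.0uM final) MDA-kb2 cultures, 3,000 cells/well, were treated with compounds across 15 concentrations. After 16 hr at 37C with no CO2, cell viability was determined by CellTiter-Fluor fluorescence in the luciferase assay wells.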

Experiment [6] can be described thus: qHTS assay to identify small molecule agonists of the estrogen receptor beta (ER-beta) signaling pathway - cell viability counter screen (AID 1259380; active means well fitted curve in the direction sought with a large enough effect in the repeat runs; an effect the other way counts as inactive or inconclusive; further: nearly all actives have a fitted effect of over 30% in size). In short, it runs like this: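 Steps: plate ER-beta-UAS-bla HEK293T cells, rest 6 hr; add compounds in DMSO; incubate 16 hr at 37C, 5% CO2; add FRET substrate 2 hr; add CellTiter-Glo, wait 30 min at room temperature; read luminescence.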

The nature of experiment [7]: qHTS assay to identify small molecule antagonists of the estrogen receptor beta (ER-beta) signaling pathway - cell viability counter screen (AID 1259382; active means well fitted curve in the direction sought with a large enough effect in the repeat runs; an effect the other way counts as inactive or inconclusive; further: series mostly up to about 92 µM; nearly all actives have a fitted effect of over 55% in size). In short, it runs like this: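 Viability is scored by CellTiter-Glo luminescence (30 min, room temperature) in ER-beta-UAS-bla HEK293T wells already read for reporter fluorescence. Compound exposure lasts 16 hr at 37C alongside 1nM 17-beta-estradiol in charcoal-stripped serum medium.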

Experiment [8] addresses Estrogen receptor (Homo sapiens) (UniProt P03372). Kind of experiment: qHTS assay to identify small molecule agonists of the estrogen receptor alpha (ER-alpha) signaling pathway in the presence of an antagonist (AID 1259383). Further: top concentration of the series differs between compounds; nearly all actives have a fitted effect of over 15% in size. The procedure, abridged: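 Readout was ERE-driven luciferase luminescence in VM7Luc4E2 cells, which express full-length ER-alpha endogenously. Compounds were tested at 15 concentrations for 22hr alongside 10.0nM ICI-182,780 (final concentration).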

A short description of experiment [9]: qHTS assay to identify small molecule agonists or antagonists of the thyroid stimulating hormone receptor (TSHR) signaling pathway - wild type cell line counter screen (AID 1259384). The procedure, abridged:
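Wild-type Hek293 cells, 800/well, 18 h at 37C, then compound with Ro20-1724 for 30 min RT. cAMP by HTRF (cAMP-d2/anti-cAMP cryptate), 1 h RT, fluorescence read. 15 concentrations, triplicates.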

Experiment [10] deals with Thyrotropin receptor (Homo sapiens) (UniProt P16473). Kind of experiment: qHTS assay to identify small molecule antagonists of the thyroid stimulating hormone receptor (TSHR) signaling pathway (AID 1259385). Further: nearly all actives have a fitted effect of over 20% in size. In short, it runs like this:
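TSHR-HEK293 cells (800/well) plated 18 h, then compounds with Ro20-1724 and TSH at 1.5 ng/mL final, 30 min at room temperature. cAMP quantified by HTRF (cAMP-d2/anti-cAMP-cryptate, 1 h); 15 concentrations in triplicate.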

The nature of experiment [11]: qHTS assay to identify small molecule agonists of the estrogen receptor alpha (ER-alpha) signaling pathway in the presence of an antagonist - cell viability counter screen (AID 1259386; active means well fitted curve in the direction sought with a large enough effect in the repeat runs; an effect the other way counts as inactive or inconclusive;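 further: series mostly up to about 92 µM; cells exposed to compounds for 22 h at 37 °C before the viability read; nearly all actives have a fitted effect of over 30% in size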). In short, it runs like this:
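In this counter screen, compound effects on VM7Luc4E2 viability were tested in the presence of the antagonist ICI-182,780 at 10.0nM final. Compounds were dosed at 15 concentrations, exposure lasted 22hr, and the CellTiter-Fluor signal was read.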

In experiment [12] the target is Progesterone receptor (Homo sapiens) (UniProt P06401). Kind of experiment: qHTS assay to identify small molecule antagonists of the progesterone receptor (PR) signaling pathway (AID 1346795; active means well fitted inhibition curve with a large enough effect in the signal ratio in the repeat runs, not every such curve was filed as active; the % refers to the signal ratio). In short, it runs like this:
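Inhibition of R5020-induced (1 nM final) beta-lactamase reporter signal in PR-UAS-bla HEK293T cells was scored by FRET fluorescence after overnight (16 hr) compound treatment.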

The nature of experiment [13]: qHTS assay to identify small molecule antagonists of the progesterone receptor (PR) signaling pathway - cell viability counter screen (AID 1346798; active means well fitted curve in the direction sought with a large enough effect in the repeat runs; an effect the other way counts as inactive or inconclusive; further: series mostly up to about 92 µM; nearly all actives have a fitted effect of over 50% in size). In short, it runs like this:
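ATP content as viability readout: CellTiter-Glo luminescence, 30 min room temperature, in PR-UAS-bla HEK293T cells after 16 hr compound/R5020 treatment at 37C and 5% CO2.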

A short description of experiment [14]: qHTS assay to identify small molecule agonists of the progesterone receptor (PR) signaling pathway - cell viability counter screen (AID 1346799). Further: nearly all actives have a fitted effect of over 45% in size. The procedure, abridged: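 Cytotoxicity in PR-bla HEK293T cells: 16 h compound, 37C; CellTiter-Glo added post-FRET read; luminescence after 30 min RT.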
Experiment [15] in a line: qHTS assay to identify small molecule antagonists of the TGF-beta/Smad signaling pathway - cell viability counter screen (AID 1346824; active means well fitted curve in the direction sought with a large enough effect in the repeat runs; an effect the other way counts as inactive or inconclusive; further: nearly all actives have a fitted effect of over 50% in size). The procedure, abridged: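 SBE-bla HEK 293T cells, incubated overnight, then compound plus 0.25 ng/mL TGF-beta1 (stock added) for 5 hr at 37 C. Viability was read in the same wells by CellTiter-Glo luminescence after 30 min at room temperature.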

The nature of experiment [16]: qHTS assay to identify small molecule agonists of the TGF-beta/Smad signaling pathway - cell viability counter screen (AID 1346829; active means well fitted curve in the direction sought with a large enough effect in the repeat runs; an effect the other way counts as inactive or inconclusive; further: top concentration of the series differs between compounds; nearly all actives have a fitted effect of over 45% in size). In short, it runs like this: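 HEK 293T SBE-bla line, 5 hr compound exposure at 37 C, multiplexed CellTiter-Glo viability read by luminescence.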
Experiment [17] is described as follows: qHTS assay to identify small molecule agonists of the TGF-beta/Smad signaling pathway (AID 1346859; active means well fitted activation curve with a large enough effect in the signal ratio in the repeat runs, not every such curve was filed as active; the % refers to the signal ratio; further: series mostly up to about 77 µM). The procedure, abridged:
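Stable Smad binding element-beta-lactamase HEK 293T cells; 5 hr compound exposure at 37 C under 5% CO2; 2 hr room-temperature substrate step; fluorescence excited at 405 nm, collected at 460 nm and 530 nm.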

The target in experiment [18] is Thyrotropin-releasing hormone receptor (Homo sapiens) (UniProt P34981). Kind of experiment: qHTS assay to identify small molecule antagonists of the thyrotropin-releasing hormone receptor (TRHR) signaling pathway (AID 1346877; active means well fitted inhibition curve with a large enough effect in the repeat runs, not every such curve was filed as active; further: series mostly up to about 51 µM). In short, it runs like this:
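Kinetic fluorescence (3 min, 1 s resolution) following stimulation with TRH at 1 nM final; HEK293 cells bearing human TRHR; 5 min compound preincubation at RT; concentration-response over 15 points, triplicates.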

For experiment [19], the target named is Androgen receptor (Homo sapiens) (UniProt P10275). In words: qHTS assay to identify small molecule agonists of the androgen receptor (AR) signaling pathway in the presence of an antagonist (AID 1259381). Further: nearly all actives have a fitted effect of over 15% in size. The procedure, abridged:
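Reporter-gene luminescence from MDA-kb2 cells exposed 16hr at 37C (0% CO2) to 15-point compound titrations with 3.0uM final nilutamide as AR antagonist.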

The target in experiment [20] is Progesterone receptor (Homo sapiens) (UniProt P06401). Kind of experiment: qHTS assay to identify small molecule agonists of the progesterone receptor (PR) signaling pathway (AID 1346784). Further: nearly all actives have a fitted effect of over 30% in size. In short, it runs like this: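 Using charcoal-stripped serum (2%) to limit endogenous steroids, PR-UAS-bla HEK 293T cells received compounds for 16 hr at 37C after 6 hr plating; beta-lactamase FRET fluorescence was recorded following 2 hr substrate loading at room temperature.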
Sequence of Progesterone receptor (Homo sapiens) (P06401 whole entry, looked up): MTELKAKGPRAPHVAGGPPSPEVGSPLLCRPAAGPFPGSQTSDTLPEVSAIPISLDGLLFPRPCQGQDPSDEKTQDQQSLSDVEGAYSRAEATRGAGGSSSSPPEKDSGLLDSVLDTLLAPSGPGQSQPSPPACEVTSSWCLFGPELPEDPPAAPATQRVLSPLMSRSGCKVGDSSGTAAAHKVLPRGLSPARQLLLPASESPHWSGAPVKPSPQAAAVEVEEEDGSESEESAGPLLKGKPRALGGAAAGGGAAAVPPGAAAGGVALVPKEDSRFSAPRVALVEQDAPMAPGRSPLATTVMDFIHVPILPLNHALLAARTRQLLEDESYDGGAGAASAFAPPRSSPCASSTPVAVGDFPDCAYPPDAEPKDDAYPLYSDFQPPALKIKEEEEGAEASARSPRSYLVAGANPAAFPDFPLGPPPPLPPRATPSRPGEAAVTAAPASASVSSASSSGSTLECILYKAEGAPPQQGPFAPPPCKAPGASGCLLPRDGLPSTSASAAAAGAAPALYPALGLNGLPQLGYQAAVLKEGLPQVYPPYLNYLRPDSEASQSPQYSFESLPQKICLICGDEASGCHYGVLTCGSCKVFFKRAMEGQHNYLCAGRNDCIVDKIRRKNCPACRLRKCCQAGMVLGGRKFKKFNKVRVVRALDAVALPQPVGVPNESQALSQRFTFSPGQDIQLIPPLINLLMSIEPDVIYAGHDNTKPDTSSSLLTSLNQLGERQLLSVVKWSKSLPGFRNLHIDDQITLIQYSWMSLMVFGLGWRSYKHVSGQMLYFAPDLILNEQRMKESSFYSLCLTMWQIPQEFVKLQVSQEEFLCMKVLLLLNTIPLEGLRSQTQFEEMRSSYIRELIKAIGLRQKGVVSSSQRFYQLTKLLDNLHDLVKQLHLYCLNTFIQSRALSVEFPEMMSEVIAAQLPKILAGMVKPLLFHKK

Molecules are shown by their SMILES. Values without a mark were called inactive. Results filed as inconclusive are left out. Activity calls are given as the source filed them. Unless noted, the call rests on the fitted dose curve.
On the % scale 0 is the no-effect control and ±100 the full control effect.

Sequence of Thyrotropin-releasing hormone receptor (Homo sapiens) (P34981 whole entry, looked up): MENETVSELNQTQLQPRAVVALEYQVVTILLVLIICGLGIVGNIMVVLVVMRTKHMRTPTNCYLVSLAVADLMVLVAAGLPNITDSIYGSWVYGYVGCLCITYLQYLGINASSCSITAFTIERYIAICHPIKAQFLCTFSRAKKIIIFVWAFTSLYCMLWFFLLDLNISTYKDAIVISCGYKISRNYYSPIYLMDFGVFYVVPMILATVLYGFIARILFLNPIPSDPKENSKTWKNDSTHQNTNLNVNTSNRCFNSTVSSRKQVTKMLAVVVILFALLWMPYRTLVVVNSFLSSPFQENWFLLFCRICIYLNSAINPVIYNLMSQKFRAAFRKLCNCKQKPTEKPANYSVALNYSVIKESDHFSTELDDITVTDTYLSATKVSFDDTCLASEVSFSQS
Sequence of Estrogen receptor (Homo sapiens) (P03372 whole entry, looked up): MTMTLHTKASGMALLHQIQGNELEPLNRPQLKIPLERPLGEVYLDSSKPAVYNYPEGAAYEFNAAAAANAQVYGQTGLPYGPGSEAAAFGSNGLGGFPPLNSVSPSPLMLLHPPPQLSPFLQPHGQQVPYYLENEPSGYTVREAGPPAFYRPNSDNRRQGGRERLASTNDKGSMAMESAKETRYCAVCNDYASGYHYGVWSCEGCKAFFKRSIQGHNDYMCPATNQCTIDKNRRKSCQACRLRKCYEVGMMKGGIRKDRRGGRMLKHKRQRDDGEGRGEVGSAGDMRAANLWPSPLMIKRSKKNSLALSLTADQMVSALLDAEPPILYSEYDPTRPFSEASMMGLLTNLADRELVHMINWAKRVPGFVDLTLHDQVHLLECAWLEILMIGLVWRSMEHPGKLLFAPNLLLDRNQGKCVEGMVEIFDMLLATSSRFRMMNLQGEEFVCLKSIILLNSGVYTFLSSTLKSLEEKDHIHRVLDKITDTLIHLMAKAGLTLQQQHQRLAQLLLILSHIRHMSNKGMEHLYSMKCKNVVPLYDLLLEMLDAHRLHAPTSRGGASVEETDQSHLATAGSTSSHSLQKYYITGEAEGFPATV
Sequence of Thyrotropin receptor (Homo sapiens) (P16473 whole entry, looked up): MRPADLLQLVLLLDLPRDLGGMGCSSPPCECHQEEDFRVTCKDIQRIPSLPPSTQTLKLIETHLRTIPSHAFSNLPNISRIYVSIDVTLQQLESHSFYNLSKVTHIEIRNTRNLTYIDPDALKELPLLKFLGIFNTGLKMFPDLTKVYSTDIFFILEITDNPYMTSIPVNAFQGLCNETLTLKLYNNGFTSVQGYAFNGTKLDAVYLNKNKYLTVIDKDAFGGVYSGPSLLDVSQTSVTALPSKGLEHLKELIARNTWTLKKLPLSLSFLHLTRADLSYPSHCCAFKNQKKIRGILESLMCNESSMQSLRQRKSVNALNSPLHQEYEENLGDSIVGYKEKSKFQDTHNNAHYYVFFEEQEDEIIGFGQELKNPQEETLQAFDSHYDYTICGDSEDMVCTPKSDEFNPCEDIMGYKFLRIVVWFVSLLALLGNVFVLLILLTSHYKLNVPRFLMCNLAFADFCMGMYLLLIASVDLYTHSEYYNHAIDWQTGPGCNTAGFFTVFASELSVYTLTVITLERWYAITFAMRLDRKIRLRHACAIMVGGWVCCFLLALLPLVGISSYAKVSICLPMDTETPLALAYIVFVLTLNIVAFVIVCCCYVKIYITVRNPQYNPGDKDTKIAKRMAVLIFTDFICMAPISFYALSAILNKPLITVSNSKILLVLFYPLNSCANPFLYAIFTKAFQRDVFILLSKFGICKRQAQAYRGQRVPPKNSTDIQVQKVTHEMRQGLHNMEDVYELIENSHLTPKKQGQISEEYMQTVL
Sequence of Androgen receptor (Homo sapiens) (P10275 whole entry, looked up): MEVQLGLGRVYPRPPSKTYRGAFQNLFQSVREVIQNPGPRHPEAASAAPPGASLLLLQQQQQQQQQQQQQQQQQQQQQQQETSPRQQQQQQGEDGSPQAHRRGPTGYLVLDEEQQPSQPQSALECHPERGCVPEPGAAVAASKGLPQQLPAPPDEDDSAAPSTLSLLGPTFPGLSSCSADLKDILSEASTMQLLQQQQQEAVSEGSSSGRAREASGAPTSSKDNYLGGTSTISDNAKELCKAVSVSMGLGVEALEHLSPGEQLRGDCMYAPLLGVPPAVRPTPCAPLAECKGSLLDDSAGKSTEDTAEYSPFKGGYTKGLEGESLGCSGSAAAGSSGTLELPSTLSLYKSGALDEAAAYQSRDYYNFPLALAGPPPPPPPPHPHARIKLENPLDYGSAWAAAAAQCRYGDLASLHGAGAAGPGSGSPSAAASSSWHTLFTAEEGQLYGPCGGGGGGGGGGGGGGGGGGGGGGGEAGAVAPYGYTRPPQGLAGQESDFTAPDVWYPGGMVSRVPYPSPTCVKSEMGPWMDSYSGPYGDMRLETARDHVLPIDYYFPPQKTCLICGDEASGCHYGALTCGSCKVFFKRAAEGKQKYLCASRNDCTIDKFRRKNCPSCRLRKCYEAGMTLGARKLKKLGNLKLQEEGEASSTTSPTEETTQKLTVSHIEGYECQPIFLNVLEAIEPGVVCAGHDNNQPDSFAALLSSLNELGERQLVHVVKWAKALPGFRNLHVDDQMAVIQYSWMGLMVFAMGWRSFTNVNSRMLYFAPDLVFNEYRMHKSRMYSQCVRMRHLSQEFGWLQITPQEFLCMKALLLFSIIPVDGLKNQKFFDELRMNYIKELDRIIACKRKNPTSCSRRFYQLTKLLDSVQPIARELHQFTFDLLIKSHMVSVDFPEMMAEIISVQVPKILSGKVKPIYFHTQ

On to `CN(C)C(=O)Nc1ccccc1`, for which the Potency entry in [1], in experiment [2], in experiment [4], in experiment [5], in experiment [6] and in experiment [7] was “inactive” each time. The Potency entry in experiment [8], in experiment [10], in experiment [12], in [13] and in experiment [14] was “inactive” each time. Also, the compound was classed as inactive in experiment [3], in experiment [9], in experiment [11], in [15], in [16] and in [17]. The result in experiment [18] was inactive.

For `O=C(O)C1CCC1`, the Potency entry in experiment [1], in experiment [2], in [4], in [5], in [6] and in [7] was “inactive” throughout. In addition, the Potency entry in experiment [8], in experiment [10], in [12], in [13] and in experiment [14] was “inactive” in each case. The compound was classed as inactive in experiment [3], in experiment [9], in [11], in experiment [15], in experiment [16] and in experiment [17]. Further, the compound was called inactive in experiment [18].

Consider `NCC[C@H](O)C(=O)N[C@@H]1C[C@H](N)[C@@H](O[C@H]2O[C@H](CN)[C@@H](O)[C@H](O)[C@H]2O)[C@H](O)[C@H]1O[C@H]1O[C@H](CO)[C@@H](O)[C@H](N)[C@H]1O`, for which, in [1], the activity change was 0.203% [at 0.349 µM, stronger effect = higher value]. Moreover, the results for the activity change, negative = inhibition in experiment [2], in [10] and in experiment [12] were 22.5% [at 0.349 µM], 0.0742% [at 0.349 µM] and 2.43% [at 0.348 µM], respectively. Further, the activation was 0.597% [at 0.348 µM] in [3]; 0.148% [at 0.349 µM] in experiment [19]; 1.1% [at 0.349 µM] in [8]; 0.26% [at 0.349 µM] in experiment [20]; 5.03% [at 0.29 µM] in [17]. Moreover, the activity, negative = inhibition in experiment [4] is -5.02% [at 0.349 µM]; in [18], 2.62% [at 0.194 µM]. The activity change, negative = cytotoxicity in [5] is 1.61% [at 0.35 µM]; in [6], 1.09% [at 0.349 µM]; in experiment [7] it was 1.11% [at 0.349 µM]; in experiment [11], 0.765% [at 0.349 µM]; in experiment [13] it was 0.454% [at 0.348 µM]; in experiment [14], 8.45% [at 0.349 µM]. Further, in experiment [16], the activity change, negative = cytotoxicity was -7.72% [at 0.29 µM]. Besides, in experiment [9], the cAMP activity change was -0.997% [at 0.349 µM]. Besides, the viability change, negative = cytotoxic in experiment [15] was -7.43% [at 0.29 µM].

Regarding `CCCc1ccc(N)cc1`, the Potency entry in [1], in experiment [2], in [4], in experiment [5], in experiment [6] and in [7] was “inactive” in each case. Moreover, the Potency entry in experiment [8], in experiment [10], in experiment [20], in experiment [12] and in experiment [14] was “inactive” throughout. The compound was called inactive in experiment [3], in experiment [9], in experiment [11], in experiment [15], in experiment [17] and in experiment [18].

In the case of `CC(C)[N+](C)(C)CC(O)COc1cccc2ccccc12` (stereo not drawn), the Potency result in experiment [1], in [2], in experiment [4], in experiment [5], in experiment [6] and in experiment [7] was “inactive” each time. For the same compound, the Potency entry in experiment [8], in experiment [10], in experiment [20], in experiment [12] and in experiment [14] was “inactive” in each case. The result in [3], in [9], in experiment [11], in [15], in experiment [16] and in experiment [17] was inactive. The call in [18] was inactive.

On to `NS(=O)(=O)c1cc2c(cc1C(F)(F)F)NC(Cc1ccccc1)NS2(=O)=O` (stereo not drawn), for which the Potency result in [1], in [2], in [4], in experiment [5], in experiment [6] and in experiment [19] was “inactive” in each case. In addition, the Potency entry in experiment [7], in experiment [10], in [20], in experiment [12] and in [14] was “inactive” throughout. For the same compound, the compound was classed as inactive in [3], in [9], in experiment [11], in experiment [15], in experiment [16] and in [17]. Besides, the result in experiment [18] was inactive.

In the case of `CCCCCCC(CCCCCCCCCCC(=O)OCC(COC(C)=O)OC(C)=O)OC(C)=O` (stereo not drawn), the Potency entry in [1], in [4], in [5], in [6], in [7] and in [8] was “inactive” each time. Further, the Potency result in experiment [10], in [20], in experiment [12], in [13] and in [14] was “inactive” in each case. In experiment [2], the Potency is 1060 nM (active). The outcome in experiment [3], in experiment [9], in experiment [11], in [15], in experiment [16] and in experiment [17] was inactive. Besides, the outcome in experiment [18] was inactive.
